Screening results deposited in PubChem by National Center for Advancing Translational Sciences (NCATS).
Rows were chosen to be rich in hits. Some 3.1% of all compounds tested hit in one or more screens of this group.
12-hLO inh: 12-hLO (ALOX12) enzyme inhibition; P18054; purified 12-hLO, xylenol orange hydroperoxide absorbance; Potency, µM (series often up to 57.1 µM), for inactives: at the highest dose activity change, negative = inhibition, most hits filed as inhibitors; 150,000 tested, 0.12% active; AID 1452; note: potency is the fitted concentration of half-maximal effect; nearly all actives have a fitted effect of over 55% in size
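Hydroperoxide output read as Fe(III)-xylenol orange absorbance, 573-to-405 nm ratio, after 30 min reaction with 40 uM arachidonic acid. Enzyme: 150 nM purified human 12hLO, 15 min compound preincubation; 25 mM Hepes pH 7.0, room temperature.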
15-hLO-2 inh: blocks human 15-lipoxygenase 2 activity | purified 15hLO-2, xylenol orange hydroperoxide absorbance | Potency, µM (series often up to 57.1 µM), inactives show top-dose activity change, negative = inhibition, hits mostly inhibitors | 110,000 tested, 0.56% active; note: potency is the fitted concentration of half-maximal effect; nearly all actives have a fitted effect of over 60% in size
Target sequence (O15296 whole entry, looked up): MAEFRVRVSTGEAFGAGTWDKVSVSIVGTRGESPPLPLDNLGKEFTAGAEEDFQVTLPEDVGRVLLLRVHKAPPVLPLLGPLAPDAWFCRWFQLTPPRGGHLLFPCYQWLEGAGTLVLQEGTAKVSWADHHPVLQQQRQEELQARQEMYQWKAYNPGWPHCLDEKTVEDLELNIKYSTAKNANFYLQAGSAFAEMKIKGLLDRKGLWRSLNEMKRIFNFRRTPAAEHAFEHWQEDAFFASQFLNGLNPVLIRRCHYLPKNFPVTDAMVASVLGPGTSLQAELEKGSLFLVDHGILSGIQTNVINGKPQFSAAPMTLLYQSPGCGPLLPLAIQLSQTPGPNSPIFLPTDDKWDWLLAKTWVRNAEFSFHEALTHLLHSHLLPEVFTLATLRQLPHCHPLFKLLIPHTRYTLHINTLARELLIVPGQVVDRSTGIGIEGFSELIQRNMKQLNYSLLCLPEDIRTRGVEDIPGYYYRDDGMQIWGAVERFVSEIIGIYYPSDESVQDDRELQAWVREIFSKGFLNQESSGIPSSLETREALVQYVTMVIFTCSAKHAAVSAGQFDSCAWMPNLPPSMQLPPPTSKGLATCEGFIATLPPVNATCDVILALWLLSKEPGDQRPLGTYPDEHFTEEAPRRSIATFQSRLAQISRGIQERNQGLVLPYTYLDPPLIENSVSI
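Read-out: hydroperoxide product oxidises ferrous iron, measured as xylenol orange complex via the 573-to-405 nm absorbance ratio after 30 min. Reaction: 50 nM enzyme, 15 min compound preincubation, 45 uM arachidonic acid, 90 min RT, Hepes pH 7.5 with Triton X-100.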
PNC inhibitor: inhibitors of perinucleolar compartment assembly. PC3M PTB-GFP, PNC prevalence imaging, 16 h; hits give low values. activity change (PNC), negative = inhibition, % at 10 µM. 140,000 tested, 3.1% active. AID 2417;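 active = readout at or below -70, meaning at least 70% loss of cells showing the perinucleolar compartment, a nuclear body marking cancer cells; inconclusive = readout between -30 and a set limit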;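 note: plate controls were DMSO wells for no effect and camptothecin positive control wells for full effect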
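PC3M cells stably expressing PTB-GFP, 750–1000 cells/well, treated 16 h at 37 °C with compound (23 nl of library stock), in duplicate. After paraformaldehyde fixation and Hoechst stain, imaged at 20x; PNC prevalence scored by image analysis.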
* = called active by the depositor; ? = inconclusive; . = not tested or not shown; [ ] = another dose, or the depositor's remark. Unless noted, calls come from the whole dose curve; as a rule, active = well fitted curve in the direction sought with a large enough effect; inconclusive = small, poorly fitted or top-dose-only effect, or another doubt; inactive = no such curve, though single readings can be large; an effect the other way counts as inactive or inconclusive. Unless noted, % is set by controls: 0 for no effect and ±100 for the full control effect.

SMILES | 12-hLO inh | 15-hLO-2 inh | PNC inhibitor
Clc1ccccc1-c1nc(N/N=C/c2cccnc2)c2ccccc2n1 | 1% | -7% | ?
CCN1CCCC1Cn1c(-c2ccccc2)nc2c(N3CCOCC3)nc(C)nc21 (centres undefined) | 1% | 6% | .
O=C(NNC(=S)Nc1cccc(C(F)(F)F)c1)c1ccc(Cl)cc1Cl | -20% | . | -1
CCN1CCCC1CNC(=O)c1csc2c1CCCC2 (centres undefined) | 1% | 3%[11.4 µM] | -85*
Cc1cc(C(=O)Nc2cccc([N+](=O)[O-])c2)c(C)o1 | -2% | . | -109*
C=CCN(CC=C)C(=O)C1CCC(C(=O)N(CC=C)CC=C)CC1 (centres undefined) | 1% | 5% | -88*
COC(=O)c1ccc(C(NC(=O)OCc2ccccc2)/C(I)=C/[C@@H](C)C(=O)NCC2CC2)cc1 (some centres undefined) | -1% | -4% | .
O=C(c1ccccc1CCc1ccccc1)N1CCN(c2ccccn2)CC1 | -3% | 5%[2.29 µM] | -84*
Cc1cc(NC(=O)CCCC(=O)Nc2ccc(F)cc2)no1 | -2% | 5% | 66
CC1C/C(=C/c2ccco2)C(=O)/C(=C/c2ccco2)C1 (centres undefined) | -28% | . | 10
O=C(c1csnn1)N1CCC2(CC1)CN(C(c1ccccc1)c1ccccc1)C2 | 2% | 22% | .
Cc1ccc(-c2cc(-c3ccc4c(c3)OCO4)c(C#N)c(N)n2)o1 | ? | ? | -5
N#CCCn1c(=O)c(-c2cc(F)cc(F)c2)nc2cnc(Oc3cccc(Cl)c3)nc21 | -5% | -10% | .
CC1(C)OC2CC3C4CC(F)C5=CC(=O)C=CC5(C)C4C(O)CC3(C)[C@]2(C(=O)CO)O1 (some centres undefined) | 1% | -7% | .
O=C(CSc1nc(-c2ccco2)cc(C(F)(F)F)n1)Nc1ccc(C(=O)N2CCOCC2)cc1 | -3% | . | -100*
CCOC(=O)CSC1=C(C#N)C(c2ccc(Cl)cc2)CC(=O)N1 (centres undefined) | -4% | -1% | -14
O=C(Nc1ccccc1)NC1(C(=O)NCCCN2CCOCC2)CCCCC1 | 0% | -1% | -3
S=C1NCN2CCN(CC2)CNC(=S)C(=S)NCN2CCN(CC2)CNC1=S | 0%[11.4 µM] | -11%[11.4 µM] | .
CCC(C)NC(=O)C1c2cc(OC)c(OC)cc2C(=O)N(C)C1c1cccs1 (centres undefined) | 0% | 5% | 10
CCn1c(COc2ccc(C)cc2)nnc1SCC(=O)C(C)(C)C | -2% | -4% | -18
Cn1c(=O)n(C)c2cc(/C=N/NC(=O)c3ccc(Cl)cc3Cl)ccc21 | 3% | 3% | 64
O=C(c1cccc(F)c1)N1CCC2(CC1)CN(Cc1ccccc1)C2 | 6% | 25% | .
CCC(=O)NC(c1cccs1)c1cc([N+](=O)[O-])c2cccnc2c1O (centres undefined) | 2.8µM* | . | 44
Cn1cccc1C(=O)N1CCC2(CCCN(c3ncccn3)C2)CC1 | -5% | -9% | .
O=C1CC(c2cc(Br)ccc2F)c2cc3c(cc2N1)CCC3 (centres undefined) | -3% | -2% | -97*
SMILES | 12-hLO inh | 15-hLO-2 inh | PNC inhibitor
Cc1c(C(=O)Nc2ccc(OCc3ccccc3)cc2)cccc1[N+](=O)[O-] | -4% | -10% | 0
CCOC(=O)CCC(NC(=O)CCCC(=O)NC(CCC(=O)OCC)C(=O)OCC)C(=O)OCC (centres undefined) | 4% | . | -8
S=C(Nc1ccc(Cl)cc1)N(CCCN1CCOCC1)Cc1ccco1 | 3% | . | ?
COc1ncc2nc(-c3cc(F)cc(F)c3)c(=O)n(C)c2n1 | . | -7% | .
O=C(O)c1ccc(NS(=O)(=O)c2cccc3ccccc23)cc1 | 2% | . | .
CC(C)C(NC(=O)C12CC3CC(CC(C3)C1)C2)C(=O)NC1=NCCS1 (centres undefined) | 0% | 6% | 33
COC(=O)c1ccc2c(c1)C(C)(C)C(/C=C/c1ccccc1O)=[N+]2C | 14µM* | 16µM* | -19
O=C(NCc1cccnc1)C(=O)NCC1OCCN1S(=O)(=O)c1ccccc1 (centres undefined) | -2% | . | 22
CCOC(=O)CSc1nnc(-c2ccoc2C)n1-c1ccc(OCC)cc1 | -10% | -5% | 7
O=P(O)(O)CP(=O)(O)O | -13% | 5% | -100*
COc1ccccc1CN1CC[C@@]2(CCCN(C(=O)c3cnccn3)C2)C1 | -1% | -2% | .
O=C(CSc1nc(-c2ccco2)cc(C(F)(F)F)n1)Nc1ccc2c(c1)OCO2 | 2% | . | -16
O=C(CCc1nc2ccccc2[nH]1)N1CCc2ccccc2C1 | 5% | . | -91*
CC(C)NC(=O)N1CCC2(CC1)CCN(C(=O)c1cc(C(F)(F)F)cc(C(F)(F)F)c1)CC2 | 0% | -8% | .
CCOC(=O)N1CCC(NS(=O)(=O)c2ccc3c(c2)oc(=O)n3C)CC1 | 3% | -3% | -21
Cc1ccc(S(=O)(=O)Nc2cccc3cccnc23)cc1 | 9% | 42% | ?
COc1ccc(Cl)cc1NC(=O)CN1C(=O)CCS(=O)(=O)c2ccccc21 | -1% | . | -100*
Cc1ccccc1SCc1noc(C(=O)NC(C)C)c1C(=O)O | 0% | -11% | -91*
CCOC(=O)N1CCN(C(=O)C2CCN(CC3CCCCC3)CC2)CC1 | 1% | . | -114*
NC(=O)c1nn(-c2cccc(Cl)c2)c(=O)cc1O | 9% | -7% | -100*
COCCNS(=O)(=O)c1ccc(OCC(=O)OC)c(Cl)c1 | -6% | -6% | -6
NC(=S)N/N=C\c1c[nH]c2ccccc12 | 4%[11.4 µM] | -13%[11.4 µM] | .
Cc1cccc(C)c1NC(=O)CSc1nnc(Cc2ccccc2)o1 | 1% | . | 113
CN(C)c1ncnc2ccc(-c3cccc(C#N)c3)cc12 | . | 10% | .
CC(=O)c1ccc(N2CCN(C(=S)Nc3cc(C)ccc3C)CC2)cc1 | -4% | . | -90*
SMILES | 12-hLO inh | 15-hLO-2 inh | PNC inhibitor
O=C(O)c1c(Cl)c(Cl)c(Cl)c(Cl)c1-c1c2cc(I)c(=O)c(I)c-2oc2c(I)c(O)c(I)cc12 | ? | 7.9µM* | .
COc1ccc(CNc2ncncc2-c2c(C)noc2C)c(OC)c1 | . | -3% | .
COC(=O)CCC(=O)OC1(C)C(=O)C=C2C=C(c3ccc(C#N)cc3)OC=C2C1=O (centres undefined) | -1% | . | .
CCCCNC(=S)NCc1ccc2[nH]c(C)cc2c1 | ? | . | -115*
Oc1c(Cl)cc(Cl)cc1Sc1cc(Cl)cc(Cl)c1O | ? | 6.3µM* | 32
Fc1ccc(CNCc2ccccc2C(F)(F)F)cc1 | 1% | . | -114*
CC1(C)Cc2nc3oc4c(=O)n(CC(=O)Nc5ccccc5)cnc4c3cc2CO1 | -1% | . | 28
Cc1ccc(-n2nnnc2-c2cnn(-c3cccc(F)c3)c2C(F)(F)F)cc1 | -4% | . | -5
CC(N)CCCC(C)(C)O (centres undefined) | 0% | 0% | .
